Laboratory results taken from PubChem BioAssay (EPA / NIEHS).
Results filed as inconclusive are left out. Calls of active or inactive are those of the source. The calls were made as follows, unless noted: active = hit-call score of the fitted dose curve at least 0.9, where 1 is the maximum; inactive = score below 0.9.

Legend:
[1] = molecular target: Hepatocyte nuclear factor 4-alpha (Homo sapiens) (UniProt P41235); experiment: ATG_HNF4a_TRANS: Attagene TRANS-FACTORIAL HepG2 Assay for human Hepatocyte Nuclear Factor 4 alpha (HNF4a) (AID 2282982; active = hit-call score of the fitted dose curve at least 0.9, where 1 is the maximum); settings: HepG2 HNF4a transactivation reporter, mRNA readout
Procedure, shortened: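 Readout is fluorescent reporter-transcript fragments resolved by capillary electrophoresis after RT-PCR from HepG2 cells dosed for 24 h. Cells carried transfected GAL4-UAS reporter constructs measuring exogenous NR-GAL4 chimera activity; DMSO served as baseline.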

[2] = ATG_M_06_TRANS: Attagene TRANS-FACTORIAL HepG2 Assay for M06 Transcription Factor (Internal Marker) (AID 2282983; active = hit-call score of the fitted dose curve at least 0.9, where 1 is the maximum;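 also: reporter transcript level by RT-PCR then capillary electrophoresis fluorescence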); settings: HepG2 Attagene TRANS M06 internal marker reporter
Procedure, shortened: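 After a 24 h chemical treatment of transfected HepG2, RNA underwent DNase I treatment, reverse transcription and reporter-specific PCR; labelled, HpaI-digested products were sized by capillary electrophoresis. Signal increase relative to DMSO defined activity.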

[3] = molecular target: Nuclear receptor subfamily 4 group A member 2 (Homo sapiens) (UniProt P43354); experiment: ATG_NURR1_TRANS: Attagene TRANS-FACTORIAL HepG2 Assay for human Nuclear Receptor Related Protein 1 (NURR1) (AID 2282985; active = hit-call score of the fitted dose curve at least 0.9, where 1 is the maximum); settings: HepG2 Attagene TRANS reporter, mRNA readout
Procedure, shortened: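 Transient transfection of HepG2, human liver cells, with multiple GAL4-UAS reporter transcription units. Cells dosed 24 h, RNA isolated, reverse-transcribed, PCR-amplified, FAM-labelled, HpaI-digested, sized by capillary electrophoresis. DMSO served as negative control.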

[4] = molecular target: Transcriptional activator Myb (Homo sapiens) (UniProt P10242); experiment: ATG_Myb_CIS: Attagene CIS-FACTORIAL HepG2 Assay for human Myeloblastosis (Myb) Proto-Oncogene Transcription Factor (AID 2282986); settings: HepG2 Attagene CIS-FACTORIAL Myb reporter transcription; actives raise or lower the signal
Procedure, shortened: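 Using HepG2 liver cells bearing transiently transfected cis-promoter reporter constructs, the assay measures induction or loss of reporter mRNA after 24 hours of dosing. Detection used fluorescently labeled RT-PCR products separated by capillary electrophoresis.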

[5] = molecular target: Nuclear respiratory factor 1 (Homo sapiens) (UniProt Q16656); experiment: ATG_NRF1_CIS: Attagene CIS-FACTORIAL HepG2 Assay for human Nuclear Respiratory Factor 1 (NRF1) Orphan Gene (AID 2282987); settings: HepG2 NRF1 cis-element reporter, Attagene multiplex; actives raise or lower the signal
Procedure, shortened: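 Reporter mRNA induction or loss in HepG2 cells after 24 h dosing; cis-regulated reporter constructs report endogenous transcription-factor activity. Quantified by RT-PCR/capillary electrophoresis fluorescence, DMSO-referenced.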

[6] = ATG_NFI_CIS: Attagene CIS-FACTORIAL HepG2 Assay for human Nuclear Factor I (NFI) (AID 2282989); settings: HepG2 cis-regulatory reporter, NFI response element transcription; actives raise or lower the signal
Procedure, shortened: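 HepG2, transient MRTU, 24 h exposure; RNA→cDNA→PCR→FAM label→HpaI→CE fluorescence. Bidirectional fit, DMSO = baseline.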

[7] = molecular target: Myc proto-oncogene protein (Homo sapiens) (UniProt P01106); experiment: ATG_Myc_CIS: Attagene CIS-FACTORIAL HepG2 Assay for human Myelocytomatosis (Myc) Proto-Oncogene Transcription Factor (AID 2282990); settings: HepG2, Attagene cis-reporter transcription factor activity; actives raise or lower the signal
Procedure, shortened: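 Cells of the HepG2 human liver line bear multiple cis-driven reporter transcription units. Reporter mRNA after 24 h exposure is reverse-transcribed, amplified, labelled and resolved by capillary electrophoresis, with gain- or loss-of-signal fitting relative to DMSO.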

[8] = ATG_NF_kB_CIS: Attagene CIS-FACTORIAL HepG2 Assay for human Nuclear Factor Kappa B (NF-kB) (AID 2282991); settings: HepG2 Attagene cis-factorial NF-kB reporter mRNA; actives raise or lower the signal
Procedure, shortened: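 DMSO served as negative control and baseline for bidirectional curve fitting. Transiently transfected HepG2 cells were dosed for 24 h, then reporter transcripts were measured by RT-PCR with capillary electrophoresis detection.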

[9] = ATG_NRF2_ARE_CIS: Attagene CIS-FACTORIAL HepG2 Assay for human Nuclear Factor Erythroid 2 Related Factor 2 (NFR2) response to Antioxidant Response Elements (ARE) (AID 2282992); settings: HepG2 Attagene ARE/NRF2 reporter, transcription factor activity; actives raise or lower the signal;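 as to AC50: reporter mRNA level measured by RT-PCR and capillary electrophoresis fluorescence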
Procedure, shortened: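 Transient MRTU transfection of HepG2; 24 h compound exposure; TriZol RNA, RT with oligo(dT), PCR, 6-FAM primer extension, HpaI cut, CE. Bidirectional fit vs DMSO.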

[10] = ATG_Oct_MLP_CIS: Attagene CIS-FACTORIAL HepG2 Assay for human Octamer-Binding Transcription Factor (Oct) (AID 2282993); settings: HepG2 Attagene cis-factorial Oct reporter, mRNA; actives raise or lower the signal
Procedure, shortened: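 Multiplexed cis-reporter assay in human liver HepG2 cells, 24 h incubation. Reporter RNA amplified and labelled, then resolved by capillary electrophoresis; DMSO serves as negative control and baseline.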

[11] = molecular target: Cellular tumor antigen p53 (Homo sapiens) (UniProt P04637); experiment: ATG_p53_CIS: Attagene CIS-FACTORIAL HepG2 Assay for human p53 Transcription Factor (AID 2282994); settings: HepG2 p53 cis-element reporter, Attagene mRNA; actives raise or lower the signal
Procedure, shortened: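 HepG2, transient MRTU transfection (cis promoter elements, endogenous TFs); 24 h dosing; RNA isolation, RT-PCR, 6-FAM primer extension, HpaI digest, CE fluorescence; bidirectional fit vs DMSO.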

[12] = ATG_M_32_TRANS: Attagene TRANS-FACTORIAL HepG2 Assay for M32 Transcription Factor (Internal Marker) (AID 2282984; active = hit-call score of the fitted dose curve at least 0.9, where 1 is the maximum;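 also: transcript level of a background control reporter unit measured by RT-PCR and capillary electrophoresis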); settings: HepG2 Attagene TRANS M32 internal marker reporter
Procedure, shortened: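 Measures reporter mRNA induction in human HepG2 liver cells after 24 h chemical treatment. Transcripts from transiently transfected GAL4-UAS reporter units are amplified, fluorescently labelled and sized by capillary electrophoresis; gain of signal relative to DMSO.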

[13] = molecular target: Oxysterols receptor LXR-beta (Homo sapiens) (UniProt P55055); experiment: ATG_LXRb_TRANS: Attagene TRANS-FACTORIAL HepG2 Assay for human Liver X Receptor beta (LXRb) (AID 2282981; active = hit-call score of the fitted dose curve at least 0.9, where 1 is the maximum); settings: HepG2 Attagene TRANS GAL4-LXRb reporter, mRNA
Procedure, shortened: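 Transient transfection HepG2 (multiplexed RTUs, GAL4-UAS); NR-Gal4 chimera; 24 h exposure; RNA → RT-PCR → 6-FAM primer extension → HpaI → CE; increase vs DMSO.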

Measured: AC50

Nuclear respiratory factor 1 (Homo sapiens), sequence (Q16656 whole entry, looked up): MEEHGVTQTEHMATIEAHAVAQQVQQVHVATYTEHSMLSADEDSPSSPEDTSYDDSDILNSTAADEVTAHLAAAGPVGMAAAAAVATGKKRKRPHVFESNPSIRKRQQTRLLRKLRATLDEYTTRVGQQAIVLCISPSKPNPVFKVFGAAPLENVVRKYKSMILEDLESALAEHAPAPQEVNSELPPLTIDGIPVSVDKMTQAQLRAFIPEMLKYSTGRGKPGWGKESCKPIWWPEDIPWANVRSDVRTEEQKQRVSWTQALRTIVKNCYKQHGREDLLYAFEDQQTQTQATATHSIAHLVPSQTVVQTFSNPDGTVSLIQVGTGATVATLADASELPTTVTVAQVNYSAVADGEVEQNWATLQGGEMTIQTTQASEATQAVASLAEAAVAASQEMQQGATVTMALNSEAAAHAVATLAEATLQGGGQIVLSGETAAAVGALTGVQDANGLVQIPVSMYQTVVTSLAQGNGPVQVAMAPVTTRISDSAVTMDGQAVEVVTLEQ
Myc proto-oncogene protein (Homo sapiens), sequence (P01106 whole entry, looked up): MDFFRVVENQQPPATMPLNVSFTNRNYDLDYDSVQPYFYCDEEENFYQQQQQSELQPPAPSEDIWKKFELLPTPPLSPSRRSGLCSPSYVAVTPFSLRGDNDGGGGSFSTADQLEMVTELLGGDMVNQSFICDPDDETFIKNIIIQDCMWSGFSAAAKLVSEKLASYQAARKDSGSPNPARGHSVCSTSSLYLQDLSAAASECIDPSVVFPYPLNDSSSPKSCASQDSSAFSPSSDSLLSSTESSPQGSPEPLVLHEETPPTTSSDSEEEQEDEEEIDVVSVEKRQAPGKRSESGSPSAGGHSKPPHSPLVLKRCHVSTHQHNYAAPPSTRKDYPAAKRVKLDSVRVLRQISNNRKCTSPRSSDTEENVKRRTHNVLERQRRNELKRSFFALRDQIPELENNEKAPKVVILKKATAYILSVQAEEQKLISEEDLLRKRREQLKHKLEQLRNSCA
Nuclear receptor subfamily 4 group A member 2 (Homo sapiens), sequence (P43354 whole entry, looked up, the tested form may be a part): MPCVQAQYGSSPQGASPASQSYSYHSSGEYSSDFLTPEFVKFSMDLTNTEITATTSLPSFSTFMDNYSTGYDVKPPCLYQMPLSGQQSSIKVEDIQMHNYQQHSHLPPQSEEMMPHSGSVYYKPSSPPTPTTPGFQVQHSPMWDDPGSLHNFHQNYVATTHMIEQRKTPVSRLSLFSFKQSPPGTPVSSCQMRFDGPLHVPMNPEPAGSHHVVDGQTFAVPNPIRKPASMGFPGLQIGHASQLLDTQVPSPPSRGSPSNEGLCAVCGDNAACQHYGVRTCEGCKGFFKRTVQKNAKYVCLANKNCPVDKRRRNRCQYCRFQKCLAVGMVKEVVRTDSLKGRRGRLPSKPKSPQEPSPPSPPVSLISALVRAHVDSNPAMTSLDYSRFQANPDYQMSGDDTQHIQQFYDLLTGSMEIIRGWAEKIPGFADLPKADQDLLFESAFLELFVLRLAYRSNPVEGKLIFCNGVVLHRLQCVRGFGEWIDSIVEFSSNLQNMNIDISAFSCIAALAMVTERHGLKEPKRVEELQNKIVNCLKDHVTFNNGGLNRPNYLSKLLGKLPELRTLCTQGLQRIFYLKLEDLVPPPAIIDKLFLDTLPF
Cellular tumor antigen p53 (Homo sapiens), sequence (P04637 whole entry, looked up): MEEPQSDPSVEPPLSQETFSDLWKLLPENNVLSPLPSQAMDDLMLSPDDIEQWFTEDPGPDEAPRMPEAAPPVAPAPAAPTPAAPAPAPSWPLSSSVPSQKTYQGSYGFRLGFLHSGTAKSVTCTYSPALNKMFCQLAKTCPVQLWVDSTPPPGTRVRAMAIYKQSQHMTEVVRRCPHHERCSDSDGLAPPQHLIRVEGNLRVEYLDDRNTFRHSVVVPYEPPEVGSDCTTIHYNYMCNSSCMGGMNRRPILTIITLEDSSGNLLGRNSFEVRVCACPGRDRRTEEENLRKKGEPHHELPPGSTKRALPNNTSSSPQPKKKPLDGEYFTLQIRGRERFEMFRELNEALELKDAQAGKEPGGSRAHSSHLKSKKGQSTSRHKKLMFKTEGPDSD
Transcriptional activator Myb (Homo sapiens), sequence (P10242 whole entry, looked up): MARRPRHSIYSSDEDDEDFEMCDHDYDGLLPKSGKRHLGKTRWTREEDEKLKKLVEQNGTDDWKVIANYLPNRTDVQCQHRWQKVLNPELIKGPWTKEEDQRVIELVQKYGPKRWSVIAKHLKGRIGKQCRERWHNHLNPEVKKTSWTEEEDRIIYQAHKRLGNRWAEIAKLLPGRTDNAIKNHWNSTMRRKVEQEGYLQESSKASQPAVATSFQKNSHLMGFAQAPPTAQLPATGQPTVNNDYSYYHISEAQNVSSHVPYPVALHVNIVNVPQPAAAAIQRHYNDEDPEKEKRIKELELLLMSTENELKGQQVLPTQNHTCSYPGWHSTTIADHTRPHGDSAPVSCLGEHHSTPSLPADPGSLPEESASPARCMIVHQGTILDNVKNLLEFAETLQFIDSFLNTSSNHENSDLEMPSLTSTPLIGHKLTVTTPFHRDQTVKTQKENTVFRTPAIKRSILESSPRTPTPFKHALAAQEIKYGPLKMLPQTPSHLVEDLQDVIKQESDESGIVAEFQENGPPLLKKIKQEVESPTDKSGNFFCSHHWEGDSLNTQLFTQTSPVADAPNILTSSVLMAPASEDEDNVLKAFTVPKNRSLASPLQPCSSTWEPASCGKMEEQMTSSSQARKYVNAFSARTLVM
Hepatocyte nuclear factor 4-alpha (Homo sapiens), sequence (P41235 whole entry, looked up, the tested form may be a part): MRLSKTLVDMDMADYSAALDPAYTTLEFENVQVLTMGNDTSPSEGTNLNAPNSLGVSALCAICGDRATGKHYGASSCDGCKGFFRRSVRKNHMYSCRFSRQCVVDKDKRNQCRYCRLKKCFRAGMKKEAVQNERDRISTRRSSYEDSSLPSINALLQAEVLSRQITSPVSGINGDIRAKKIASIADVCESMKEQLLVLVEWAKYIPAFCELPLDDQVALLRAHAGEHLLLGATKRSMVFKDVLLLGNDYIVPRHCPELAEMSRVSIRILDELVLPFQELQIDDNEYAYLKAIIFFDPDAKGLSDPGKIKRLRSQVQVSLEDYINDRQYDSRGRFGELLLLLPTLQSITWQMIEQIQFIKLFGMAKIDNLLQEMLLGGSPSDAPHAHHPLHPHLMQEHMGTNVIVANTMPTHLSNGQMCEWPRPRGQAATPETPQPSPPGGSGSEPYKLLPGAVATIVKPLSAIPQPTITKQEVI
Oxysterols receptor LXR-beta (Homo sapiens), sequence (P55055 whole entry, looked up, the tested form may be a part): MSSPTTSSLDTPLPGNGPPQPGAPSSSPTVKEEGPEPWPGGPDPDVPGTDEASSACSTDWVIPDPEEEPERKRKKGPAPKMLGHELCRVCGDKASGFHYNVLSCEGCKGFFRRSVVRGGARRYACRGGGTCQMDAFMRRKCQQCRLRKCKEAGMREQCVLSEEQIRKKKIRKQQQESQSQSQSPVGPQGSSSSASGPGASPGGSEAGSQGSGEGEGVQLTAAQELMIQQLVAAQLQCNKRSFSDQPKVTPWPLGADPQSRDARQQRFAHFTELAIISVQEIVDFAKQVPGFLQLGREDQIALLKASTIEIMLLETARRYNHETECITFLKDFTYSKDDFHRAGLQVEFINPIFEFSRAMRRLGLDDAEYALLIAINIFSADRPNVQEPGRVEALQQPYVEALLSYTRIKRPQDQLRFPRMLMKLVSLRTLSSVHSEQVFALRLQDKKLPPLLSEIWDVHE

CC1(C)O[C@@H]2[C@@H](CO[C@@]3(COS(N)(=O)=O)OC(C)(C)O[C@@H]23)O1
not listed: [12] | [13]
inactive: all other assays above

C=C(C)CNCC
not listed: [6] | [13]
inactive: all other assays above

CC(C)OCCO
not listed: [1] | [5] | [8] | [12] | [13]
inactive: all other assays above

O=[N+]([O-])c1cccc(Cl)c1
not listed: [1] | [3] | [12] | [13]
inactive: all other assays above

COc1ccc(N=Nc2cc(C)c(N=Nc3ccc(S(=O)(=O)O)cc3)cc2OC)cc1
active: [5] 71.8 µM | [6] 149 µM | [9] 25.7 µM
not listed: [2] | [3] | [13]
inactive: all other assays above

Brc1ccc(Br)c(Br)c1
not listed: [1] | [2] | [3] | [13]
inactive: all other assays above

CCCCC(CC)(CO)CO
inactive: [4] | [6] | [7] | [9] | [10] | [11]

Cc1ccc(-c2ccccc2)cc1
not listed: [1] | [12] | [13]
inactive: all other assays above

CCCCCCCCCC(=O)OC
inactive: [4] | [6] | [7] | [8] | [9] | [10]

C=C[Si]1(C)O[Si](C)(C=C)O[Si](C)(C=C)O[Si](C)(C=C)O1 (stereo not given)
inactive: [4] | [5] | [6] | [7] | [10] | [11]
active: [8] 19.8 µM | [9] 12 µM

CCCCOCC
inactive: [3] | [4] | [7] | [8] | [9] | [10] | [11]

CCCCC(CC)COC(C)=O (stereo not given)
inactive: [4] | [5] | [6] | [7] | [8] | [9] | [10]

Cc1[nH]c(=O)c(C#N)cc1-c1ccncc1
not listed: [1] | [3] | [8] | [12]
inactive: all other assays above

CN1C(=O)c2ccccc2C1=O
not listed: [1] | [8] | [12] | [13]
inactive: all other assays above

COC(=O)c1ccc([N+](=O)[O-])cc1
not listed: [3] | [4] | [13]
inactive: all other assays above
